Reference: PubChem BioAssay (NCI)
This is part of a sample that, as a whole, favours compounds with a hit. Of some 83,000 tested, about 20% had one in any assay.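 Method: cells in 96-well plates; compound added at one concentration; 48 h incubation; percent growth measured; values under 10 scored active.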 Activity calls are given as the source filed them.

Legend:
Assay in all cases: NCI-60 one-dose screen, 48 h (100 = growth as untreated, 0 = no growth, -100 = all killed)
Conditions in all cases: 10 µM unless noted
SK-MEL-2 melanoma = tested on: SK-MEL-2 melanoma
EKVX NSCLC = tested on: EKVX NSCLC
SN12C renal = tested on: SN12C renal
UO-31 renal = tested on: UO-31 renal
TK-10 renal = tested on: TK-10 renal
ACHN renal = tested on: ACHN renal
CAKI-1 renal = tested on: CAKI-1 renal
A498 renal = tested on: A498 renal
CCRF-CEM leukemia = tested on: CCRF-CEM leukemia
MOLT-4 leukemia = tested on: MOLT-4 leukemia

Measured: growth

O=C(/C=C/c1ccc(Cl)cc1)c1ccc(-n2cc(CN3CCN(c4cc5c(cc4F)c(=O)c(C(=O)O)cn5C4CC4)CC3)nn2)cc1
inactive: SK-MEL-2 melanoma 99.1% | EKVX NSCLC 96.6% | SN12C renal 58.2% | UO-31 renal 65.1% | TK-10 renal 92.4% | ACHN renal 89.9% | CAKI-1 renal 75.5% | A498 renal 60.5% | CCRF-CEM leukemia 74.6% | MOLT-4 leukemia 81.7%

O=C1c2ccccc2C(=O)c2cc(Cn3c[n+](Cc4ccc5ccccc5c4)c4ccccc43)ccc21
inactive: SK-MEL-2 melanoma 51.2% | EKVX NSCLC 73.9% | SN12C renal 47.8% | UO-31 renal 72.8% | TK-10 renal 67.8% | ACHN renal 92.4% | CAKI-1 renal 40.5% | A498 renal 77.8% | CCRF-CEM leukemia 22.1% | MOLT-4 leukemia 28.1%

COc1cc2ncnc(Nc3ccc(S(=O)(=O)Nc4cc(C)on4)cc3)c2cc1OCCCN1CCOCC1
inactive: SK-MEL-2 melanoma 101% | EKVX NSCLC 93.4% | SN12C renal 104% | UO-31 renal 88.1% | TK-10 renal 95.3% | ACHN renal 106% | CAKI-1 renal 98% | A498 renal 104% | CCRF-CEM leukemia 104% | MOLT-4 leukemia 101%

CCNCCNc1c(C)c(-c2ccc(C(F)(F)F)cc2)c(C#N)c2nc3ccccc3n12
inactive: SK-MEL-2 melanoma 102% | EKVX NSCLC 92.4% | SN12C renal 67.2% | UO-31 renal 79.1% | TK-10 renal 109% | ACHN renal 82.5% | CAKI-1 renal 92.3% | A498 renal 69.6% | CCRF-CEM leukemia 86.9% | MOLT-4 leukemia 90.9%

CC(C)(C)CC(C)(C)Nc1c(-c2c(O)c3ccccc3oc2=O)nc2sccn12
inactive: SK-MEL-2 melanoma 96.8% | EKVX NSCLC 105% | SN12C renal 93.5% | UO-31 renal 83.6% | TK-10 renal 90.5% | ACHN renal 99.8% | CAKI-1 renal 92.8% | A498 renal 118% | CCRF-CEM leukemia 92.2% | MOLT-4 leukemia 101%

COc1nc2ccccc2cc1/C=C1/C=C(c2ccccc2)NC1=O
inactive: SK-MEL-2 melanoma 19% | EKVX NSCLC 52.5% | SN12C renal 40.6% | UO-31 renal 41.2% | TK-10 renal 87.5% | ACHN renal 40.9% | CAKI-1 renal 31.9% | A498 renal 35.9% | CCRF-CEM leukemia 41.1% | MOLT-4 leukemia 21.5%

N#Cc1c(-c2ccc(Cl)cc2)nc(NN=Cc2cccc(Cl)c2)nc1N1CCOCC1
inactive: SK-MEL-2 melanoma 96.5% | EKVX NSCLC 77.7% | SN12C renal 91.8% | UO-31 renal 53.5% | TK-10 renal 106% | ACHN renal 74.3% | CAKI-1 renal 67.4% | A498 renal 42.2% | CCRF-CEM leukemia 72.5% | MOLT-4 leukemia 53.3%

CCCCC1=C(Br)C(=O)c2ncccc2C1=O
active: CCRF-CEM leukemia 8.13% | MOLT-4 leukemia 5.83%
inactive: SK-MEL-2 melanoma 111% | EKVX NSCLC 99.2% | SN12C renal 92.7% | UO-31 renal 87.6% | TK-10 renal 109% | ACHN renal 67.4% | CAKI-1 renal 90% | A498 renal 99.5%

O=C(Nc1cccc(Cl)c1)Oc1c(Cl)c(Cl)c(Cl)c(Cl)c1Cl
inactive: SK-MEL-2 melanoma 100% | EKVX NSCLC 78.9% | SN12C renal 97.1% | UO-31 renal 72.1% | TK-10 renal 125% | ACHN renal 95.6% | CAKI-1 renal 88.2% | A498 renal 78.8% | CCRF-CEM leukemia 94.4% | MOLT-4 leukemia 96%

CN1/C(=C/C=C/c2n(Cc3ccc4ccccc4c3)c(Cl)c(Cl)[n+]2Cc2ccc3ccccc3c2)Oc2ccccc21
active: SK-MEL-2 melanoma -87.9% | EKVX NSCLC -91.7% | SN12C renal -92.9% | UO-31 renal -93.1% | TK-10 renal -90.5% | ACHN renal -96.6% | CAKI-1 renal -94.1% | A498 renal -77.9% | CCRF-CEM leukemia -52.7%
inactive: MOLT-4 leukemia 91.1%

C=CCNc1nc(O)c(/C=C2\C=Nc3ncccc32)s1
active: SK-MEL-2 melanoma -8.35% | UO-31 renal 3.09% | TK-10 renal 1.67% | ACHN renal -1.22% | A498 renal -34.5% | CCRF-CEM leukemia 7.13% | MOLT-4 leukemia 5.78%
inactive: EKVX NSCLC 30.5% | SN12C renal 24% | CAKI-1 renal 30.2%

Cc1c(CC(=O)Nc2ccccc2)nnn1-c1ccccc1
inactive: SK-MEL-2 melanoma 107% | EKVX NSCLC 104% | SN12C renal 108% | UO-31 renal 88.2% | TK-10 renal 101% | ACHN renal 109% | CAKI-1 renal 97.5% | A498 renal 108% | CCRF-CEM leukemia 105% | MOLT-4 leukemia 99.7%

COc1ccc(S(=O)(=O)N(C)c2oc(-c3ccc(Cl)cc3)nc2C#N)cc1
inactive: SK-MEL-2 melanoma 85% | EKVX NSCLC 86.8% | SN12C renal 88.4% | UO-31 renal 72.2% | TK-10 renal 94.3% | ACHN renal 101% | CAKI-1 renal 75.6% | A498 renal 63.8% | CCRF-CEM leukemia 72.2% | MOLT-4 leukemia 59.4%

CCCCCCCCCCCCCC[n+]1ccc2c(C)c3c(c(C)c2c1)c1cc(O)ccc1n3CC
active: SK-MEL-2 melanoma -81.6% | EKVX NSCLC -34.5% | SN12C renal -74.9% | UO-31 renal -1.41% | TK-10 renal -46.6% | ACHN renal -25.3% | A498 renal -19.8% | CCRF-CEM leukemia -16% | MOLT-4 leukemia -44.5%
inactive: CAKI-1 renal 31.4%

C=CCOC(=O)C1=C(C)N(CC)C(=O)N(CC)C1c1c(Cl)n(C)c2ccccc12 (stereo not given)
active: CCRF-CEM leukemia -9.42%
inactive: SK-MEL-2 melanoma 95.6% | EKVX NSCLC 75.5% | SN12C renal 89% | UO-31 renal 64.6% | TK-10 renal 94.1% | ACHN renal 56.9% | CAKI-1 renal 32.8% | A498 renal 82.5% | MOLT-4 leukemia 89.3%

CN(C)CC1C(=O)O[C@H]2[C@H]1CC/C(COC(=O)NCc1ccc(Cn3c(=O)sn(CCCI)c3=O)cc1)=C\CC[C@@]1(C)O[C@@H]21 (stereo not given in full)
active: UO-31 renal 1.41% | TK-10 renal -63.3% | ACHN renal -48.8% | CAKI-1 renal -63.8% | CCRF-CEM leukemia -10.1% | MOLT-4 leukemia -1.36%
inactive: SK-MEL-2 melanoma 63.3% | EKVX NSCLC 89.7% | SN12C renal 18.9% | A498 renal 105%

CCCCCCCC/C=C\CCCCCCCCOc1ccc(CC(=O)NCC[N+]2(C)CCCC2)cc1
inactive: SK-MEL-2 melanoma 103% | EKVX NSCLC 86.1% | SN12C renal 42.5% | UO-31 renal 93.3% | TK-10 renal 38.5% | ACHN renal 84.1% | CAKI-1 renal 50.9% | A498 renal 86.4% | CCRF-CEM leukemia 29.5% | MOLT-4 leukemia 68.4%

c1ccc2cc(Cn3cc[n+](Cc4ccc5ccccc5c4)c3)ccc2c1
active: SK-MEL-2 melanoma -11.5% | TK-10 renal 8.12%
inactive: EKVX NSCLC 51.7% | SN12C renal 18.2% | UO-31 renal 70.6% | ACHN renal 90.6% | CAKI-1 renal 96% | A498 renal 75.9% | CCRF-CEM leukemia 21.7% | MOLT-4 leukemia 25%

C=CC(=O)Nc1ccc2ncnc(Nc3cccc(NS(=O)(=O)CCC)c3Cl)c2c1
active: A498 renal -14.3%
inactive: SK-MEL-2 melanoma 51.9% | EKVX NSCLC 51.8% | SN12C renal 22.9% | UO-31 renal 19.2% | TK-10 renal 11.3% | ACHN renal 29.3% | CAKI-1 renal 22.6% | CCRF-CEM leukemia 50.2% | MOLT-4 leukemia 67.3%

C#CCOc1ccc(C2=NN(CCCC)C3N=C(Cl)c4ncn(CCCC)c4N23)cc1OCC#C (stereo not given)
inactive: SK-MEL-2 melanoma 101% | EKVX NSCLC 85.2% | SN12C renal 91.4% | UO-31 renal 62.5% | TK-10 renal 97.8% | ACHN renal 87.4% | CAKI-1 renal 74.3% | A498 renal 73% | CCRF-CEM leukemia 78.2% | MOLT-4 leukemia 65.3%

Cc1cccc(C)c1NC(=O)Nc1ccccc1
inactive: SK-MEL-2 melanoma 29% | EKVX NSCLC 121% | SN12C renal 88.6% | UO-31 renal 80.7% | TK-10 renal 96.7% | CAKI-1 renal 54.3% | A498 renal 109% | CCRF-CEM leukemia 83.1% | MOLT-4 leukemia 81.7%
active: ACHN renal 4.67%

Cc1cc(N2CCOCC2)nc(N(CCCNc2ccnc3cc(Cl)ccc23)Cc2ccc3c(c2)OCO3)n1
inactive: SN12C renal 21% | CAKI-1 renal 35.2%
active: SK-MEL-2 melanoma -18.5% | EKVX NSCLC 3.49% | UO-31 renal -32.3% | TK-10 renal -66% | ACHN renal -86.2% | A498 renal -31.5% | CCRF-CEM leukemia -5.56% | MOLT-4 leukemia -36.2%
